Screening data from PubChem.
Sampled rows, rich in hits. Any-hit rate of the full collection: about 2.4%.
UHRF1 binding = human UHRF1 methylated DNA binding inhibitors; UHRF1 binding to methylated oligo, TR-FRET; inhibition, % at 4.4 µM; actives 0.75% (n = 370,000); in the data active = inhibition above about 21%;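 note: UHRF1 SRA domain binding a hemimethylated CpG hairpin DNA probe; 0% = median of test compound wells and 100% = reference inhibitor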
PLC-beta3 inh = inhibitors of human phospholipase C beta3. Purified PLC-beta3, fluorogenic substrate, fluorescence. inhibition, % at 12.2 µM. actives 0.18% (n = 370,000); in the data active = inhibition above about 11%;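 note: 0% = median of compound wells on plate and 100% = full blocker control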
MBD2 inh = MBD2-methylated oligo binding inhibition; Q9UBB5; TR-FRET, MBD2 binding to methylated oligonucleotide; inhibition, % at 4.4 µM; actives 0.31% (n = 370,000); AID 686964; in the data active = inhibition above about 13%
LEDGF integ inh = blocks HIV-1 LEDGF/p75-dependent DNA integration. inhibition, % at 3.7 µM. AID 743269. TR-FRET IN-LEDGF/p75 DNA integration, Eu/Cy5. actives 0.64% (n = 370,000);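 active = inhibition above the screen-wide mean plus 3 SD, cut at about 13% in these data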;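 note: signal is the Cy5 over europium emission ratio at 671 and 618 nm; 0% = plate median of compound wells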
PLCg1 inh = PLC-gamma1 (human) inhibition, primary screen. actives 0.84% (n = 370,000). inhibition, % at 12.2 µM. P19174. purified PLC-gamma1, fluorogenic substrate, fluorescence
PLCgamma1 ctr = PLC-gamma1 inhibition, counter-screen for PLC-beta3 hits. shares compounds with PLCg1 inh. purified PLC-gamma1, fluorogenic substrate, fluorescence. inhibition, % at 12.3 µM. actives 3.1% (n = 3,300)
PLCb3 confirm = confirmation of human PLC-beta3 inhibitors; shares compounds with PLCg1 inh; purified PLC-beta3, fluorogenic substrate fluorescence; inhibition, % at 12.3 µM; actives 1% (n = 3,300); in the data active = inhibition above about 11%
* marks the source's active call; other numbers are inactive results; x = no result shown. Cut-off read from the data, not from the text of the source, unless noted: active = inhibition above about 9.5%; inactive = the rest.

SMILES	UHRF1 binding	PLC-beta3 inh	MBD2 inh	LEDGF integ inh	PLCg1 inh	PLCgamma1 ctr	PLCb3 confirm
CCCCNC(=S)NNC(=O)c1csc(C)c1	-2.8	22.9*	0.7	0.1	2.9	-5.3	16.4*
CCOC(=O)NC(=O)c1cn(Nc2ccccc2)c(=O)[nH]c1=O	1.0	-3.3	3.4	1.1	10.2*	0.0	-0.5
O=c1c2[nH]c3ccccc3c2ncn1CCN1CCOCC1	4.0	6.4	-3.1	-1.0	9.6*	0.6	-0.9
Cc1ccc(NC(=O)C2CC3CCC2C3)c(C)c1 (stereo not drawn)	0.2	0.2	5.1	-2.8	1.9	x	x
COC(=O)c1cccc(Cn2ccc3ccc(-c4ccc5ccn(C(=O)c6cccc(OC)c6)c5c4)cc32)c1	1.4	-92.0	-1.9	2.9	-63.4	x	x
COC(=O)[C@H]1C[C@@]2(N3CCCCC3)c3ccccc3N(C(=O)OC(C)(C)C)[C@H]2N1C(=O)OC(C)(C)C	-0.9	6.8	-3.4	2.9	2.9	x	x
Cc1nn(CC(=O)O)c(C)c1Cl	4.5	3.6	4.2	4.8	10.9*	-6.9	-3.1
O=C(NC(Cc1ccccc1)C(=O)N1CCCCC1)c1ccccc1 (stereo not drawn)	3.0	6.2	-4.2	3.2	12.7*	-5.9	-4.6
CCOC(=O)[C@]12CCCCC/C=C\1N(Cc1ccc(OC)cc1)C(=O)[C@H]2CC(=O)NCc1cccs1	-0.6	4.4	-0.3	4.0	9.5*	-4.2	1.6
O=C(NCC1COc2ccccc2O1)c1ccc(NC(=O)c2cccc(F)c2F)cc1 (stereo not drawn)	0.7	2.4	-3.8	-2.3	-1.9	x	x
C=CCn1c(COc2ccc(C)cc2)nnc1SCc1ccc([N+](=O)[O-])cc1	-0.9	-1.5	-1.8	-1.4	-1.4	x	x
COc1cc2c(c(O)c1OC)C(=O)C(OC)CCC2 (stereo not drawn)	0.1	11.6*	0.0	1.1	4.4	-2.9	0.3
CN(C(=O)CCS(=O)(=O)c1ccc2c(c1)oc(=O)n2C)C1CCCCC1	-0.7	-3.9	-1.3	2.0	13.6*	-6.2	-0.6
COc1ccc(S(=O)(=O)Nc2ccc3c(c2)CC(=O)N([C@@H](C)CO)C[C@H](C)[C@@H](CN(C)S(=O)(=O)c2ccc(F)cc2)O3)cc1	8.1	5.8	2.2	-0.1	10.8*	-2.3	-2.7
COC(=O)c1cccc(CC2(C)C(=O)Nc3cc(-c4ccccc4Cl)ccc32)c1 (stereo not drawn)	2.3	7.6	-5.9	7.9	14.3*	-1.4	-0.4
CCOC(=O)CSC1=C(C#N)C(=O)NC(c2ccc(OC)c(OC)c2)S1 (stereo not drawn)	2.2	2.4	4.7	1.9	3.5	x	x
CC(NC(=O)C(c1ccccc1)c1ccccc1)c1ccccc1 (stereo not drawn)	1.3	9.1	-4.5	7.3	16.4*	8.4	0.6
CCN(CC)S(=O)(=O)c1ccc(F)cc1	7.5	7.2	-1.6	6.1	10.9*	3.9	3.2
CN1CCN(S(=O)(=O)c2cccc(C(=O)Oc3cccc(Br)c3)c2)CC1	0.6	-4.7	-0.1	0.1	0.5	x	x
COCC(O)Cn1ccnc1[N+](=O)[O-] (stereo not drawn)	-1.8	4.0	-4.2	-1.6	3.0	x	x
COC(=O)C1CN(Cc2ccccc2)CCS(=O)(=O)N1Cc1ccc(Cl)cc1 (stereo not drawn)	0.5	2.5	0.3	-2.5	1.8	x	x
C/C=C/C(=O)N1CC2(CC(c3cccc(NC(=O)CC)c3)=NO2)C[C@H]1C(N)=O (stereo partly drawn)	-1.0	-1.6	-3.5	-5.0	-0.9	x	x
CCN(CC)S(=O)(=O)c1ccc(N2CCOCC2)c(NC(=O)c2ccccc2)c1	-0.8	1.9	-0.5	2.4	1.8	x	x
CCCn1c(SCC(=O)NCC)nc2sc3c(c2c1=O)CCC3	2.0	-6.6	5.9	-8.1	9.6*	7.0	1.9
O=c1c2cc3cc(Cl)ccc3nc2ncn1CCc1c[nH]c2ccccc12	-0.8	0.2	1.8	8.1	-4.3	x	x
SMILES	UHRF1 binding	PLC-beta3 inh	MBD2 inh	LEDGF integ inh	PLCg1 inh	PLCgamma1 ctr	PLCb3 confirm
C[C@H]1CN(S(=O)(=O)C(C)(C)C)[C@@H](CCO)/C1=C\CCO	0.4	0.6	3.2	6.3	10.6*	-0.7	0.0
COC(=O)[C@H]1C[C@@]2(O)CN(S(=O)(=O)c3ccc(C)cc3)C[C@@]2(OC(=O)NCc2ccccc2)C[C@H]1C(=O)OC	0.6	-0.5	-4.2	4.0	1.2	x	x
COc1ccccc1C(=O)n1ccc2ccc(-c3ccc4ccn(Cc5ccccc5)c4c3)cc21	-2.9	-180.2	-2.4	-1.5	-113.2	x	x
C[C@@H]1C[C@H]2[C@@H](Cc3ccccc3)C(=O)N3[C@H](c4ccccc4)[C@H](C)C[C@H]3[C@@H](Cc3ccccc3)C(=O)N2[C@@H]1c1ccccc1	-1.9	-0.7	4.6	-0.9	0.1	x	x
CC(=O)N(CN1C(=O)c2ccccc2C1=O)c1cccc(C)c1	0.7	2.2	1.1	-3.5	1.3	x	x
CCOC(=O)N1CCN(C(=O)c2ccc(Cn3c(=S)[nH]c4cc5c(cc4c3=O)OCO5)cc2)CC1	2.6	3.9	0.9	5.2	12.1*	4.3	0.8
CC(NC(=O)Cn1nc(C(=O)O)c2ccccc2c1=O)c1ccccc1 (stereo not drawn)	0.8	11.9*	-9.3	5.9	10.7*	-1.6	1.1
CCCCCCCCN1C(=O)[C@@H](CC(=O)N2CCSCC2)C[C@@]2(C(=O)OC)C1=C[C@H](C(C)C)O[C@@H]2C1CC1	2.7	-0.7	-1.9	-0.5	3.2	x	x
Cc1ccc(S(=O)(=O)N2CCC(C(=O)NCCN3CCOCC3)CC2)cc1C	-1.4	-8.7	-6.2	-3.1	-1.3	x	x
Cc1cc(C)c(-c2csc(NC(=O)C3=COCCO3)n2)cc1C	0.4	-5.1	0.0	4.9	1.4	x	x
COc1ccc(OC)c(S(=O)(=O)NC(=O)C2(C)CCN2C(=O)CC2CCCC2)c1 (stereo not drawn)	0.6	4.1	6.5	-4.6	10.7*	-4.9	-2.4
COc1ccc(OC)c(NC(=O)NCCc2c[nH]c3ccccc23)c1	3.5	-1.4	4.7	-4.2	12.4*	-6.1	-4.1
O=C(c1ccccc1)N1CCN(C(=O)c2ccc(OC(F)(F)F)cc2)CC1	1.7	12.4*	-5.2	5.2	2.6	-4.6	-0.8
COC(=O)[C@]12C[C@H](CC(=O)NCc3ccc(C)o3)C(=O)N(Cc3ccccc3)C1=C[C@H](C(C)(C)C)O[C@@H]2C	1.5	8.1	-6.4	5.2	10.2*	-9.0	-5.1
CC(=O)Nc1ccc(NC(=O)c2ccc(N(Cc3ccccc3C)S(C)(=O)=O)cc2)cc1	3.8	0.1	-4.1	4.8	14.0*	-1.6	-1.5
CCCNC(=O)c1ccc(N2CCC3(CC2)CC(c2ccccc2)=NO3)c(NC(=O)c2ccccc2)c1	-0.9	-0.2	-3.5	-1.5	0.3	x	x
COc1ccc(C(=O)C2(C(=O)NCc3ccccc3)CC(c3ccccn3)=NO2)cc1 (stereo not drawn)	-1.0	1.2	-0.2	0.8	0.2	x	x
COc1ccc(CN2C(=O)[C@]3(NCCc4c3[nH]c3ccc(OC)cc43)c3cc(F)ccc32)cc1	1.2	0.0	5.7	5.0	0.2	x	x
O=C(CS(=O)(=O)Cc1ccccc1)Nc1nc2c(s1)CCCC2	-2.2	-6.0	-1.1	-0.7	-4.8	x	x
Oc1ccc(-c2csc(Nc3ncccn3)n2)cc1	-1.7	-4.3	-0.2	1.0	-1.2	x	x
